From PMC7862700, “An all-to-all approach to the identification of sequence-specific readers for epigenetic DNA modifications on cytosine”

Legend:
Test in all cases: DAPPL (digital affinity profiling via proximity ligation, sequencing); 10 mM Tris-HCl pH 7.5, 50 mM NaCl, 1 mM DTT, 4% glycerol, room temperature, 30 min; GST-TFs on glutathione beads, 16-mer random dsDNA library, 0.1% formaldehyde crosslink after washing; high values mean tight binding
Settings in all cases: protein: recombinant; tags: N-terminal GST; dsDNA, one strand shown
[1] = target: T1, FEV (Homo sapiens, UniProt Q99581 1-238)
T1 sequence: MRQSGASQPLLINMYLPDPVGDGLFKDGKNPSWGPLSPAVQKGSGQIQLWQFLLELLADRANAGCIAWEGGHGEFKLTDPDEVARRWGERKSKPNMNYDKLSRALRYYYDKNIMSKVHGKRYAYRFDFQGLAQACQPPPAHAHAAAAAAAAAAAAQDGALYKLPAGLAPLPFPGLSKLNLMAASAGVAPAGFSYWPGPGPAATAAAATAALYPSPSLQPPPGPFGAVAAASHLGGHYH
In short: (§1)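 In yeast, human transcription factors were expressed with a GST fusion, then pulled down on glutathione beads and given DNA barcodes. Pooled with a tag-only sample, they were exposed to 200 nmole of a 16-mer random double-stranded DNA library (Tris/NaCl/DTT/glycerol buffer, room temperature, 30 min), washed, crosslinked with 0.1% formaldehyde, proximity-ligated using BsaI/T4 ligase for 1 h at 37 °C, PCR-amplified and read on an Illumina NextSeq500. Each hexamer's frequency of reads for a factor, divided by the matching frequency for the tag-only sample, gives the binding signal.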

[2] = target: ETV5 (Homo sapiens, UniProt P41161 1-510)
ETV5, sequence (P41161 whole entry): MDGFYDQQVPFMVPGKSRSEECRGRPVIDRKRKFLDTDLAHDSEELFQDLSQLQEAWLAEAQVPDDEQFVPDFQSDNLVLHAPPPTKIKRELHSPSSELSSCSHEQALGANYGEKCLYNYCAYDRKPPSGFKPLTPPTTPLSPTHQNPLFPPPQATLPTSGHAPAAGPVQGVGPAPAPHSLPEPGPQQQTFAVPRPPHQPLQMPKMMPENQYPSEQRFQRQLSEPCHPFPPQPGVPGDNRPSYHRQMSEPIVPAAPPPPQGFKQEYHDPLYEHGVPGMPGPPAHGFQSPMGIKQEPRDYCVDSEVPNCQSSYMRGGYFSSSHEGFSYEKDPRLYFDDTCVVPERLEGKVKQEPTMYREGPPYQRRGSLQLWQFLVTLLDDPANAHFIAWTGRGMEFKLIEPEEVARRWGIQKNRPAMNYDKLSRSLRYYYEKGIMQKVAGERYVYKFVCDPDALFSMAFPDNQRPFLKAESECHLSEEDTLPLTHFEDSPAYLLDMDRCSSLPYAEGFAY
In short: as §1

[3] = target: T2, SPIC (Homo sapiens, UniProt Q8N5J4 1-248)
T2 sequence: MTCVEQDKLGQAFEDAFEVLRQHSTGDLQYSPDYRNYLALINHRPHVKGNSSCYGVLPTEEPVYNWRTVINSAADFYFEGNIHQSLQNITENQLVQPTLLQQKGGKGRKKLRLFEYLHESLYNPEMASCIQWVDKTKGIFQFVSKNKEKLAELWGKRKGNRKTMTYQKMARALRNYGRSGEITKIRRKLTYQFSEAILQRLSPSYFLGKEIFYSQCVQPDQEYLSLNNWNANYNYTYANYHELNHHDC
In short: as §1

[4] = target: ELF4 (Homo sapiens, UniProt Q99607 1-663)
ELF4, sequence (Q99607 whole entry): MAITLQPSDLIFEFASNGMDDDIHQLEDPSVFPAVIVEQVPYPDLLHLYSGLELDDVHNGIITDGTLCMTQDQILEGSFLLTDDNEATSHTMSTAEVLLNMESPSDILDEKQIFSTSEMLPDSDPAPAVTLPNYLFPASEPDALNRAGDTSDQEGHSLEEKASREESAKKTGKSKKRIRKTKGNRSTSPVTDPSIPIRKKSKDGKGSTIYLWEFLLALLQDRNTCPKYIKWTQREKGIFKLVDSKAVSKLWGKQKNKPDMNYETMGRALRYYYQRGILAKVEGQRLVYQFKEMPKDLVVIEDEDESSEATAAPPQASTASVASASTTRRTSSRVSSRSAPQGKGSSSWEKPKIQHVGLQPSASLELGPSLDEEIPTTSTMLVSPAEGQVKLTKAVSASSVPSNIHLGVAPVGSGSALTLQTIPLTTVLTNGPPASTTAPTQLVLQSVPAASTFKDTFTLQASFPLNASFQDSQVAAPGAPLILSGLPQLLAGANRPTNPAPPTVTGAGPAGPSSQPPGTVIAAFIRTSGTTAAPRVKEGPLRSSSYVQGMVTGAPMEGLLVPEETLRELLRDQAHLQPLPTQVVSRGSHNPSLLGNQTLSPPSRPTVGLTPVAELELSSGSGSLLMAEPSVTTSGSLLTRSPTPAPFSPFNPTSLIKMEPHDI
In short: as §1

[5] = target: T3, ELK4 (Homo sapiens, UniProt P28324-2 1-405)
T3 sequence: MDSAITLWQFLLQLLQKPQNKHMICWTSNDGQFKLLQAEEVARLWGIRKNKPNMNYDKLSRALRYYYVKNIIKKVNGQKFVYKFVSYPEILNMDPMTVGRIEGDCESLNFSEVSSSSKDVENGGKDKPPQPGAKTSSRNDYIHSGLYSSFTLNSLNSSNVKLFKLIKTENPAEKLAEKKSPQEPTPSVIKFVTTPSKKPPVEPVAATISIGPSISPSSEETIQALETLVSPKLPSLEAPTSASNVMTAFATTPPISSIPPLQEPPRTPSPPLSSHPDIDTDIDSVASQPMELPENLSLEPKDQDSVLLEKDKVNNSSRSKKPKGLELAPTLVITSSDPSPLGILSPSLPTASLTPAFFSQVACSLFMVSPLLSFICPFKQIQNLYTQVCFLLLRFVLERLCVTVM
In short: as §1

[6] = target: T4, ETV2 (Homo sapiens, UniProt O00321 1-342)
T4 sequence: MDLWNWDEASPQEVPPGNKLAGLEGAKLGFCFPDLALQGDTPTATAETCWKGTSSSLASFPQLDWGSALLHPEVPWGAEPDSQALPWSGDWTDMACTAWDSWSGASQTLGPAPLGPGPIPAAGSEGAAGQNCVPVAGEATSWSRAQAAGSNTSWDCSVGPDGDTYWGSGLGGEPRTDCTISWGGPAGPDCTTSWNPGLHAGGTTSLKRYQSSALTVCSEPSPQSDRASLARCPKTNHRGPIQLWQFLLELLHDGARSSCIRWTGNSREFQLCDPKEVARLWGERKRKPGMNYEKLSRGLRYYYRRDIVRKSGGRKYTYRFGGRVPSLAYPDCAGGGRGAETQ
In short: as §1

[7] = target: T5, ERF (Homo sapiens, UniProt P50548 1-548)
T5 sequence: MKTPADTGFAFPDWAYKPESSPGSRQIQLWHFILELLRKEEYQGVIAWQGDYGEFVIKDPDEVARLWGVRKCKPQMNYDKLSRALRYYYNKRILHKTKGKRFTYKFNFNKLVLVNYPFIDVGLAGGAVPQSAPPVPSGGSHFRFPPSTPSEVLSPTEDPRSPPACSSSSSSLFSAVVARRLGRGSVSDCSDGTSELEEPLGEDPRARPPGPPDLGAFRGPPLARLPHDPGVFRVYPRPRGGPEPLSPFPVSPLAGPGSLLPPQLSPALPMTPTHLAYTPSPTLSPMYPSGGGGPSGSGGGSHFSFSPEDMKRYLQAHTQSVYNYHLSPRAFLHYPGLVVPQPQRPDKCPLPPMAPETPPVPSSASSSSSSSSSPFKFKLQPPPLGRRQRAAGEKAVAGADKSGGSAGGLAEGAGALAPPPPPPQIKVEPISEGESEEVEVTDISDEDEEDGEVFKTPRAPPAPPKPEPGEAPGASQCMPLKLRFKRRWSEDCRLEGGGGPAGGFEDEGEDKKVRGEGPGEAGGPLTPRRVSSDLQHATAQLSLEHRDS
In short: as §1

[8] = target: T6, ETV3L (Homo sapiens, UniProt Q6ZN32 1-361)
T6 sequence: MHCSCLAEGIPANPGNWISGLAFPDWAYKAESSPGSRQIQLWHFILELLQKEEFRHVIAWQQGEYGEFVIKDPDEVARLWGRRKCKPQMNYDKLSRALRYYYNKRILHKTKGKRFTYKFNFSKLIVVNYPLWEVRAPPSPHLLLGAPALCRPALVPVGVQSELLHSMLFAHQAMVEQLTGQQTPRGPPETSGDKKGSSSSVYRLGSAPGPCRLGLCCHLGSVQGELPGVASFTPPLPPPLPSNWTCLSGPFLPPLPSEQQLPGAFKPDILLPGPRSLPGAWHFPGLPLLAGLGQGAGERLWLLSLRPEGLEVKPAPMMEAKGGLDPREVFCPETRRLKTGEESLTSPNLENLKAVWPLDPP
In short: as §1

[9] = target: T7, ETS2 (Homo sapiens, UniProt P15036 1-469)
T7 sequence: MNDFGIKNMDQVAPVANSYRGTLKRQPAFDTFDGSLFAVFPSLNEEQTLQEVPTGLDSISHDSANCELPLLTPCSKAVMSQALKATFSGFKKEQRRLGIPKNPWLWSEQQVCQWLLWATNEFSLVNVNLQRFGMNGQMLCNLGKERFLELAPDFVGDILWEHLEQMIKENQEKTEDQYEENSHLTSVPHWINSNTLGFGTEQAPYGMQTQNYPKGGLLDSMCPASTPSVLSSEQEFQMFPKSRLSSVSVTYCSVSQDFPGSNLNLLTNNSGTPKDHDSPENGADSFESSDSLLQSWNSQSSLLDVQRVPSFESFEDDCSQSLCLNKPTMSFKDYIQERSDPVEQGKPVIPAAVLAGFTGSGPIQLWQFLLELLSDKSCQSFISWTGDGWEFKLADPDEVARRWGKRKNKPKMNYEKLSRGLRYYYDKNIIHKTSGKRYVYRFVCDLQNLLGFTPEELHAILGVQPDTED
In short: as §1

[10] = target: T8, ETV7 (Homo sapiens, UniProt Q9Y603 1-341)
T8 sequence: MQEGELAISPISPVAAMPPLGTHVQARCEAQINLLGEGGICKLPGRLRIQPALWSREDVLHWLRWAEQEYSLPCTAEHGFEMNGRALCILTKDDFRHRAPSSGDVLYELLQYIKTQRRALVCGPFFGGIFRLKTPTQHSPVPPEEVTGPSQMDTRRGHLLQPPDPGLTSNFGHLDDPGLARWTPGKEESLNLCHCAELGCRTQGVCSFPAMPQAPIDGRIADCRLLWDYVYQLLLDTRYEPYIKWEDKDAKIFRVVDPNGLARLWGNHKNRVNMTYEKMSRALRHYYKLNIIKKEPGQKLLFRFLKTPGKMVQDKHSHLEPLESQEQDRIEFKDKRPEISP
In short: as §1

[11] = target: T9, ELF5 (Homo sapiens, UniProt Q9UKW6-2 1-255)
T9 sequence: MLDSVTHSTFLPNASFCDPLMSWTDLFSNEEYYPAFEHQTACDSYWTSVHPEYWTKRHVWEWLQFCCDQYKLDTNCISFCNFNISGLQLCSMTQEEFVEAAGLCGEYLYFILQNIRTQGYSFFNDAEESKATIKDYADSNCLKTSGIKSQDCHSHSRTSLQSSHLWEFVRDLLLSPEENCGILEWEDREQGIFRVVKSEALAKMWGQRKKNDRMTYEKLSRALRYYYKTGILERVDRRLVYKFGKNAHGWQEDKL
In short: as §1

[12] = target: T10, ETV3 (Homo sapiens, UniProt P41162-2 1-143)
T10 sequence: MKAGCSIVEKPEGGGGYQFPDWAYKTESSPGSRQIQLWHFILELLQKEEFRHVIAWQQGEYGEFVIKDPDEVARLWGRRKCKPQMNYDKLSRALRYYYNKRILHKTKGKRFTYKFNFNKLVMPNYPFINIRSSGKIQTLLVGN
In short: as §1

[13] = target: ETV6 (Homo sapiens, UniProt P41212 1-452)
ETV6, sequence (P41212 whole entry): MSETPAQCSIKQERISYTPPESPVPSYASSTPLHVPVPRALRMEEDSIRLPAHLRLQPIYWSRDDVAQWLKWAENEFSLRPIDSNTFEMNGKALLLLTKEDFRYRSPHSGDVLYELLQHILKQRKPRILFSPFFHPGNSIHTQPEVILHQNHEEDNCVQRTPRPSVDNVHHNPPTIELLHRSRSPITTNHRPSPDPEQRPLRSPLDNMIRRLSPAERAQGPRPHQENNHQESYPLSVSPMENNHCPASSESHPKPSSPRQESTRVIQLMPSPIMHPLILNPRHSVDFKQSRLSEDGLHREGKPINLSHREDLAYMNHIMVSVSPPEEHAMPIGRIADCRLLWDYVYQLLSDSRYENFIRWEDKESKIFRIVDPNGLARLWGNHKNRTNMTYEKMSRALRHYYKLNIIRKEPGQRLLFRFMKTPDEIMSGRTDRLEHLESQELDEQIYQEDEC
In short: as §1

[14] = target: ETV1 (Homo sapiens, UniProt P50549 1-477)
ETV1, sequence (P50549 whole entry): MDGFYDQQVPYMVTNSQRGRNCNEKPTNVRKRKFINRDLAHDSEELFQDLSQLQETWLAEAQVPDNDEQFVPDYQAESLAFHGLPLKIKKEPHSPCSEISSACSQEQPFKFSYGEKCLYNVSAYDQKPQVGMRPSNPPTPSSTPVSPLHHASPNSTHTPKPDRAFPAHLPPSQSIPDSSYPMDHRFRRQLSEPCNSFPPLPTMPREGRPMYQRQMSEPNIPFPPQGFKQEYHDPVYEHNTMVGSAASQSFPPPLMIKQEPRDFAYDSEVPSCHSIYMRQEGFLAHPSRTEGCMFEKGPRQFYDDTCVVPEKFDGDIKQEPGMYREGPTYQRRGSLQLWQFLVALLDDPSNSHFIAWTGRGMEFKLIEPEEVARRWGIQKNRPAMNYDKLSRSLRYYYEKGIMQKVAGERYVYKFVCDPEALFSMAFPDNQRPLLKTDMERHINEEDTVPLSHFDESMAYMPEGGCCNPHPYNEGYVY
In short: as §1

[15] = target: T11, SPDEF (Homo sapiens, UniProt O95238 1-335)
T11 sequence: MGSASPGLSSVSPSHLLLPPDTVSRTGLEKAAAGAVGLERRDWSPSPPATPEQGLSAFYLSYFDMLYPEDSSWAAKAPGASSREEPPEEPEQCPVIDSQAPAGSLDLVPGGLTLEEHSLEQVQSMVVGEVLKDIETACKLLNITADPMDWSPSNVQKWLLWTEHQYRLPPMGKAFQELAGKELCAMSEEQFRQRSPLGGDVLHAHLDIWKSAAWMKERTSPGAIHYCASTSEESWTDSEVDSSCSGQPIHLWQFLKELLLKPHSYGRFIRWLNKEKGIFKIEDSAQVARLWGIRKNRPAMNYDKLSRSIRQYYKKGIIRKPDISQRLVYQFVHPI
In short: as §1

Sequence | binding signal [1] | binding signal [2] | binding signal [3] | binding signal [4] | binding signal [5] | binding signal [6] | binding signal [7] | binding signal [8] | binding signal [9] | binding signal [10] | binding signal [11] | binding signal [12] | binding signal [13] | binding signal [14] | binding signal [15]
GCTGGC | 1.06 fold enrichment (6-mer frequency, TF over GST control) | 1.02 fold enrichment (6-mer frequency, TF over GST control) | 1.12 fold enrichment (6-mer frequency, TF over GST control) | 1.15 fold enrichment (6-mer frequency, TF over GST control) | 1.1 fold enrichment (6-mer frequency, TF over GST control) | 1.07 fold enrichment (6-mer frequency, TF over GST control) | 1.12 fold enrichment (6-mer frequency, TF over GST control) | 1.04 fold enrichment (6-mer frequency, TF over GST control) | 1.04 fold enrichment (6-mer frequency, TF over GST control) | 1.12 fold enrichment (6-mer frequency, TF over GST control) | 1 fold enrichment (6-mer frequency, TF over GST control) | 1.1 fold enrichment (6-mer frequency, TF over GST control) | 1.02 fold enrichment (6-mer frequency, TF over GST control) |  | 
TGCTTG | 1.09 fold enrichment (6-mer frequency, TF over GST control) | 1.2 fold enrichment (6-mer frequency, TF over GST control) | 1.31 fold enrichment (6-mer frequency, TF over GST control) | 1.12 fold enrichment (6-mer frequency, TF over GST control) | 1.4 fold enrichment (6-mer frequency, TF over GST control) | 1.26 fold enrichment (6-mer frequency, TF over GST control) | 1.14 fold enrichment (6-mer frequency, TF over GST control) | 1.13 fold enrichment (6-mer frequency, TF over GST control) | 1.14 fold enrichment (6-mer frequency, TF over GST control) | 1.19 fold enrichment (6-mer frequency, TF over GST control) | 1.04 fold enrichment (6-mer frequency, TF over GST control) | 1.17 fold enrichment (6-mer frequency, TF over GST control) | 1.11 fold enrichment (6-mer frequency, TF over GST control) | 1.21 fold enrichment (6-mer frequency, TF over GST control) | 1.11 fold enrichment (6-mer frequency, TF over GST control)
CGGTAT | 1.08 fold enrichment (6-mer frequency, TF over GST control) | 1.06 fold enrichment (6-mer frequency, TF over GST control) | 1.08 fold enrichment (6-mer frequency, TF over GST control) | 1.06 fold enrichment (6-mer frequency, TF over GST control) | 1.03 fold enrichment (6-mer frequency, TF over GST control) | 1.31 fold enrichment (6-mer frequency, TF over GST control) | 1.02 fold enrichment (6-mer frequency, TF over GST control) |  | 1.01 fold enrichment (6-mer frequency, TF over GST control) |  | 1.1 fold enrichment (6-mer frequency, TF over GST control) | 1.05 fold enrichment (6-mer frequency, TF over GST control) | 1.06 fold enrichment (6-mer frequency, TF over GST control) | 1.09 fold enrichment (6-mer frequency, TF over GST control) | 1.32 fold enrichment (6-mer frequency, TF over GST control)
GTTTGG | 1.06 fold enrichment (6-mer frequency, TF over GST control) | 1.03 fold enrichment (6-mer frequency, TF over GST control) | 1.24 fold enrichment (6-mer frequency, TF over GST control) | 1.03 fold enrichment (6-mer frequency, TF over GST control) | 1.08 fold enrichment (6-mer frequency, TF over GST control) | 1.06 fold enrichment (6-mer frequency, TF over GST control) | 1.11 fold enrichment (6-mer frequency, TF over GST control) | 1.09 fold enrichment (6-mer frequency, TF over GST control) | 1.07 fold enrichment (6-mer frequency, TF over GST control) | 1.12 fold enrichment (6-mer frequency, TF over GST control) | 1.1 fold enrichment (6-mer frequency, TF over GST control) | 1.1 fold enrichment (6-mer frequency, TF over GST control) |  | 1.07 fold enrichment (6-mer frequency, TF over GST control) | 
